GALK inh – qHTS Assay for Inhibitors of Human Galactokinase (GALK) | Purified GALK, Kinase-Glo residual ATP luminescence | Potency, µM (top dose mostly 57.5 µM), for inactives: at the highest dose activity change, negative = inhibition, actives largely listed as inhibitors | 0.007% of 270,000 active | AID 1868, 2009; further: potency means the concentration at half of the fitted maximal effect
Target sequence (P51570 whole entry, looked up): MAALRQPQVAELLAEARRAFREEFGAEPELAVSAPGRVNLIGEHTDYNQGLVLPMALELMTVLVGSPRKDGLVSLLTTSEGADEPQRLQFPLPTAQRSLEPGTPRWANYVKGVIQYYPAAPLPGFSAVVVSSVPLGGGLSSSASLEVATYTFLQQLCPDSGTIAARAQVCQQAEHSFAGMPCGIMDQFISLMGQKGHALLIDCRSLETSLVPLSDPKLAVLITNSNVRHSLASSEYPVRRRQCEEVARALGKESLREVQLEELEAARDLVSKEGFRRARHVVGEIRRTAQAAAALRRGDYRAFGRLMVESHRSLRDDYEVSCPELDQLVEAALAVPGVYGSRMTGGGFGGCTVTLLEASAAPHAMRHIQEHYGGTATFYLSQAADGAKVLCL
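The enzyme phosphorylates galactose (100 uM) using ATP (35 uM); inhibition is detected as higher residual ATP, quantified by bioluminescence after 1 h reaction at room temperature, pH 8.0.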
TrxR1 inh – qHTS Assay for Inhibitors of Mammalian Selenoprotein Thioredoxin Reductase 1 (TrxR1): qHTS | recombinant rTrxR1, NADPH fluorescence consumption, selenite substrate | Potency, µM (titrated, usually from 114 µM), for inactives: at the top dose activity change, negative = inhibition, hits mostly inhibitors | 1% of 390,000 active; further: potency means the concentration at half of the fitted maximal effect; nearly all actives have a fitted effect of over 65% in size
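Rat TrxR1 (90 nM in the dispensed reagent) was pre-reduced with 400 uM NADPH for 5 min at room temperature, then incubated with compound for 15 min. After 400 uM selenite was added, NADPH fluorescence (Ex 340/Em 450 nm) was followed for 8 min.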
Coupling enz – qHTS Assay for Inhibitors of Fructose-1,6-bisphosphate Aldolase from Giardia Lamblia: Coupling assay counterscreen. coupling enzyme system counterscreen, AmpLite Red fluorescence. 0.67% of 290,000 active. activity change, negative = inhibition, % at 58.2 µM, hits read low. AID 2472, 2010; in the data active means activity change below about -30%
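Activity here indicates interference with the coupling reaction, not aldolase inhibition. Compounds at 57.5 uM final met coupling enzymes for 10 min at RT; substrate and AmpLite Red detection followed, with a 525/598 nm fluorescence read after 20 min.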
VP16 counter – VP16 counterscreen qHTS for inhibitors of ROR gamma transcriptional activity | Drosophila S2 Gal4-VP16 UAS-luciferase, luminescence, 20 h | Potency, µM (doses to about 53.6 µM), inactives show at the highest dose activity, negative = inhibition, usual class: inhibitors | 3.5% of 310,000 active | AID 2546, 2010;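 further: Gal4-VP16 expression switched on by copper sulfate through the metallothionein promoter; potency means the concentration at half of the fitted maximal effect; nearly all actives have a fitted effect of over 50% in size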
TrxR1 substrate – qHTS Assay for Substrates of Mammalian Selenoprotein Thioredoxin Reductase 1 (TrxR1): qHTS; Thioredoxin reductase 1, cytoplasmic (Rattus norvegicus), O89049; purified TrxR1 substrate turnover, NADPH consumption readout; Potency, µM (titrated, usually from 114 µM), for the others: at the top dose activity change, negative = substrate turnover; 0.01% of 390,000 active; further: potency means the concentration at half of the fitted maximal effect; nearly all actives have a fitted effect of over 50% in size
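Rat TrxR1, dispensed at 90 nM, was prereduced with 400 uM NADPH (final) for 5 min at ~22 deg C, then incubated with compound 15 min before 400 uM selenite. A first-read NADPH fluorescence drop versus no-compound background flagged substrates.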
RORgamma inh – qHTS for inhibitors of ROR gamma transcriptional activity. Drosophila S2 Gal4-RORgamma UAS-luciferase reporter, 20 h. Nuclear receptor ROR-gamma (Mus musculus), P51450. Potency, µM (titrated, usually from 53.6 µM), inactives show top-dose activity change, negative = inhibition, most hits filed as inhibitors. 5.4% of 310,000 active; further: potency means the concentration at half of the fitted maximal effect; nearly all actives have a fitted effect of over 60% in size
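A Gal4/UAS one-hybrid system in insect cells: metallothionein-promoter Gal4–ROR gamma fusion plus Photinus luciferase reporter. Copper sulfate 700 uM final, 20 hr ambient incubation, luminescent detection after 10 min with reagent.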
An asterisk follows results filed as active; i = inactive; ? = inconclusive; . = no result shown; [ ] = dose if it differs, or a comment. Shown are actives, neighbours in structure and some others; about 5.9% of the full set was active somewhere. Unless noted, the call rests on the fitted dose curve; in most records, active means well fitted curve in the direction sought with a large enough effect; inconclusive means small, poorly fitted or top-dose-only effect, or another doubt; inactive means no such curve, though single readings can be large; an effect the other way counts as inactive or inconclusive. On the % scale 0 is the no-effect control and ±100 the full control effect.

SMILES	GALK inh	TrxR1 inh	Coupling enz	VP16 counter	TrxR1 substrate	RORgamma inh
Fc1ccccc1/C=N/Nc1nc2ccccc2o1	.	-21%	-4	11µM*	-6%	6.3µM*
COc1ccc([N+](=O)[O-])cc1/C=N/NC(=O)Cc1ccccc1	-4%	7%	-8	?	-5%	7.9µM*
CC(=O)Nc1ccccc1NC(=O)C/C(C)=N/NC(=O)c1ccc([N+](=O)[O-])c(Cl)c1	2%	-7%	3	-8%	5%	?
CC1CN(C(=S)Nc2ccccc2)CC(C)O1 (stereo unspecified)	0%	7%	0	-18%	-2%	-31%
CC1=CC(=O)N(c2ccn(C)n2)C1=O	.	-39%	1	13µM*	5%[11.4 µM]	14µM*
O=c1[nH]c(CN(CCO)CCO)nc2c1C1(CCCCC1)Cc1ccccc1-2	3%	-4%	-6	-11%	-2%	?
Clc1ccccc1OCCn1ccnc1	3%	6%	0	1%	-1%	-42%
COc1ccc([C@H](C)NC[C@H](O)c2ccc(O)c(NC=O)c2)cc1	-2%	8%	0	2%	3%	-1%
COc1ccc(N(C(=O)CCl)C(C(=O)NC2CCCCC2)c2cccnc2)cc1 (stereo unspecified)	1%	16µM*	2	-13%	2%	?
C[C@H](NC(=O)c1ccccc1)C(=O)Nc1nc(-c2ccccn2)cs1	-3%	9%[57.1 µM]	-2	-7%	5%[57.1 µM]	-4%
COc1ccc(/C=N/NC(=S)NCCc2ccccc2)cc1	1%	-12%	-3	7.9µM*	-14%	3.5µM*
CCOc1ccc(NC(=O)CN2CCN(C(=O)c3ccco3)CC2)cc1S(=O)(=O)N1CCCC1	.	-8%	.	.	-6%	.
COc1ccccc1/C=N/NC(=O)CNC(=O)c1ccc(S(=O)(=O)N(C)C)cc1	7%	17%	2	-5%	1%	-16%
N#Cc1ncc(-c2ccc3c(c2)OCCOCCOCCOCCOCCO3)nc1C#N	0%	-1%	3	4.5µM*	-2%	11µM*
CCCCN(CC)C(=O)CCCn1c(=O)c2cccn2c2ccccc21	.	6%	.	.	14%	.
Cc1nc(NC(=S)NC(=O)COc2ccccc2Cl)ccc1Br	0%	-2%	4	7.1µM*	-8%	7.1µM*
CCCn1c(=O)c(C(=O)NCc2ccc3c(c2)OCO3)c(O)c2ccccc21	-3%	18%[2.29 µM]	-3	?	4%	13µM*
CN(C)S(=O)(=O)Oc1ccsc1C(=O)Nc1ccc(Cl)cc1	-2%	15%[57.1 µM]	0	25µM*	22%[57.1 µM]	-41%
Cc1ccc(C(=O)NC(=S)NNC(=O)COc2ccccc2C)cc1	0%	-3%[57.1 µM]	3	?	9%[57.1 µM]	4µM*
CCN(CC)CCC=C(c1cccs1)c1cccs1	.	22µM*	.	.	13%	.
CC(C)(CC(=O)OCC(=O)Nc1ccccc1F)CC1=NS(=O)(=O)c2ccccc2N1	6%	10%	.	-6%	-5%	20%
O=C(CCN1C(=O)/C(=C\c2ccc(F)cc2)SC1=S)Nc1ccccc1	3%	17%[57.1 µM]	4	-18%	-19%[57.1 µM]	11%
Cc1nc2ccccc2c2oc(C(=O)N3CCN(c4ccc([N+](=O)[O-])cc4)CC3)cc12	1%	-1%	2	-14%	4%	-14%
Cc1ccc(CCNC(=O)C2CCC(=O)N(Cc3ccccc3F)C2)o1 (stereo unspecified)	-5%	56µM*	.	8%	6%	10%
C#CCOCCOCCOCCNc1nc(N2CCN(C(=O)[C@H](CCC(=O)O)n3cc(C(N)CC(C)C)nn3)CC2)nc(N2CCN(C(=O)[C@H](Cc3cc4ccccc4[nH]3)n3cc(C(N)CC(C)C)nn3)CC2)n1 (stereo partly specified)	6%	28µM*	4	-7%	5%	1%
SMILES	GALK inh	TrxR1 inh	Coupling enz	VP16 counter	TrxR1 substrate	RORgamma inh
O=C(Nc1nnc(C(F)(F)F)s1)c1ccc(Br)s1	4%	0%[57.1 µM]	-34*	?	0%[57.1 µM]	?
O=S(=O)(c1ccc(NC(=S)N/N=C/c2ccc(O)c(O)c2)cc1)N1CCOCC1	0%	-15%	-3	-12%	-15%	-35%
Cc1cccc(NC(=O)CN(c2ccc(F)cc2)S(C)(=O)=O)c1	-3%	15%	2	5µM*	2%	5.6µM*
O=c1cnc2cnc(N3CCOCC3)nc2n1Cc1cccs1	.	.	1	-15%	.	4%
CCCCNC(=O)CS(=O)Cc1nc(-c2cccc(Cl)c2)oc1C (stereo unspecified)	0%	14µM*	-4	5%	8%[57.1 µM]	-11%
C/C(=N/O)c1ccccn1	1%	14%	-1	1%	1%	-28%
Cc1[nH]n(-c2ccccc2)c(=O)c1N=Nc1c(Cl)cccc1Cl	-5%	9%	1	?	-1%	13µM*
Cc1cccc(NC(=S)NC(=O)c2oc3ccccc3c2C)n1	-2%	5%	2	17%	-2%	8.9µM*
Cc1[nH]c2ccccc2c1/C=N/NC(=S)NC(C)C	-1%	?	-2	7.1µM*	-17%[57.1 µM]	2.5µM*
Oc1ccc2c(c1)c1c3n2CCNC3CCC1 (stereo unspecified)	0%	8%[57.1 µM]	-6	-12%	13%[57.1 µM]	-4%
c1ccc2[nH]c(-c3ccncc3)nc2c1	-1%	19%[57.1 µM]	-3	5%	22%[57.1 µM]	6%
O=[N+]([O-])c1ccc(-c2ccc(S(=O)(=O)N3CCOCC3)cc2)cc1	-1%	16%	0	-5%	2%	-4%
c1c2c(cc3sc(N4CCCCC4)nc13)OCO2	5%	5%	-1	11µM*	-2%	10µM*
O=C(c1ccc(-c2ccc([N+](=O)[O-])cc2)o1)N1CCCC(C(F)(F)F)C1 (stereo unspecified)	.	?	.	.	-12%	.
O=c1c(Cl)cc(Cl)nn1-c1ccccc1	1%	25µM*	-1	?	-5%	14µM*

Screens from PubChem BioAssay.
